Data: PubChem BioAssay AID873 (PCMD, 2007)
Values joined by “and” are separate entries in the source; they are usually repeats but may differ in a detail not shown here. Equal values may be shown once. In all, about 210,000 compounds went through this assay and about 1,300 (0.62%) were called active.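 How the source made its calls: active means inhibition of 40% or more; inactive means the rest.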 What follows is part of a selection rich in actives, with near analogues and random picks from the rest. More than one record can exist for a structure, and the calls need not agree.

These compounds were tested against Kallikrein-5 (Homo sapiens) (UniProt Q9Y337) (assay: human KLK5 protease inhibitors, primary screen, biochemical, 1536-well (AID 873;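 further: 0% = enzyme controls without compound and 100% = no-enzyme blanks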)). Settings: recombinant hK5, fluorogenic AMC substrate cleavage; at 5 µM; stronger effect = higher value.
Chain of Kallikrein-5 (Homo sapiens) (Q9Y337 67-293 limits assumed): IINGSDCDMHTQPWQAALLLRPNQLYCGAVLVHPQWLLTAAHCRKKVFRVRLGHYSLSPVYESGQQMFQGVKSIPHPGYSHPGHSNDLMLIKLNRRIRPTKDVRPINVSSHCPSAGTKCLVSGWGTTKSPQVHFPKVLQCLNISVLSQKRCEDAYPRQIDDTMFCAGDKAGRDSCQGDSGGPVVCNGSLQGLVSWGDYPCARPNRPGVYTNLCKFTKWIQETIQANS
In the case of O=C(CSc1nnc(-c2cccnc2)n1Cc1ccco1)c1ccc(Cl)cc1, the inhibition is reported as -15.7% (inactive).
With Cc1nnc(SCC(=O)N2CCc3ccccc3C2)s1 the inhibition was 16.7% (inactive).
In the case of Cc1ccc(Oc2nc(-c3ccccn3)nc3ccccc23)cc1, the inhibition is reported as -11.3% (inactive).
For Cc1ccccc1NC(=O)C(C)c1ccc(-c2ccccc2)c(F)c1 (stereo not drawn), the inhibition was 1.97% (inactive).
For COc1ccc(CC(=O)NCC(=O)N/N=C/c2cc(Br)ccc2OC)cc1, the inhibition was -3% (inactive).
In the case of C=CCN(C(=O)Nc1ccc2c(c1)nc(C)n2C)c1ccccc1, the inhibition is reported as 41% (active).
In the case of Cc1cccc(NC(=O)/C(=C\c2ccco2)NC(=O)c2ccccc2)c1, the inhibition is reported as -17.2% (inactive).
COc1ccccc1N1CCN(CCCCOc2ccc(F)cc2)CC1 was tested, and the inhibition was 40.1% (active).
CCOCCCNCc1ccc(OCc2ccc(F)cc2)c(OC)c1 was tested, and the inhibition was -4.94% (inactive).
COc1cc(NS(=O)(=O)c2ccccc2)ccc1-n1nc(C)cc1C was tested, and the inhibition was -1.07% (inactive).
For COc1cccc2c(O)cc(=O)n(C)c12, the inhibition was -13.9% (inactive).
With CCSc1nc(C)nc2c1oc1ccccc12 the inhibition was 2.97% (inactive).
For COc1ccc(C(=O)Nc2cccc(S(C)(=O)=O)c2)cc1, the inhibition was 9.53% (inactive).
COCCCNC(=O)c1ccc2c(c1)ncn2-c1ccccc1OC was tested, and the inhibition was -11.7% (inactive).
In the case of C=CCc1ccc(OCC(O)CN2CCN(Cc3ccccc3)CC2)c(OC)c1 (stereo not drawn), the inhibition is reported as -1.55% (inactive).
CC(C)(C)n1nnnc1C(c1cccs1)N(Cc1cccnc1)CC1CCCO1 (stereo not drawn) was tested, and the inhibition was 45% (active).
CCc1ccccc1NC(=O)c1cccs1 was tested, and the inhibition was -5.15% (inactive).
COC(=O)c1ccc(CN2CCC(CO)(Cc3ccc(OC)cc3)CC2)cc1 was tested, and the inhibition was -3.09% (inactive).
COC(=O)c1cc(C(=O)OCC(=O)Nc2cc(C)on2)cc([N+](=O)[O-])c1 was tested, and the inhibition was 23.6% (inactive).
COc1cc2c(cc1OC)C(/C=C/c1ccco1)=NCC2 was tested, and the inhibition was 4.43% (inactive).
For O=C(Nc1n[nH]c(C(F)(F)F)n1)c1cccs1, the inhibition was 40.9% (active).
With O=C(Nc1ccc(Br)cn1)c1ccc([N+](=O)[O-])o1 the inhibition was -4.1% (inactive).
In the case of CCOc1ccccc1NC(=O)Nc1cc(OC)ccc1OC, the inhibition is reported as -0.87% (inactive).
Cc1cc2c(cc1C)N(Cc1ccccc1)C1=NCCCN12 was tested, and the inhibition was -0.81% (inactive).
With Cc1ccccc1Cn1c2ccccc2c2cnn(CC(=O)NCc3ccco3)c(=O)c21 the inhibition was 1.05% (inactive).
For O=C(NNC(=O)c1csc(-c2cccnc2)n1)Nc1ccc(Cl)cc1, the inhibition was -0.51% (inactive).
With CCCc1cc(-c2nc(-c3ccc(C)cc3)cs2)ccn1 the inhibition was -10.9% (inactive).
For O=C(c1cccc(C(=O)N2CCc3ccccc32)n1)N1CCc2ccccc21, the inhibition was -28.7% (inactive).
Clc1ccc2nc(-c3ccccc3)nc(C(Cl)Cl)c2c1 was tested, and the inhibition was 0.33% (inactive).
For CCOc1ccc(/C(O)=C2\C(=O)C(=O)N(c3ccc(OC)cc3)C2c2ccccc2[N+](=O)[O-])cc1 (stereo not drawn), the inhibition was -0.1% (inactive).
In the case of O=C(Nc1nnc(COc2ccccc2)s1)Nc1ccccc1F, the inhibition is reported as 0.25% (inactive).
Cc1onc(C(=O)NN)c1-c1csc(COc2ccccc2)n1 was tested, and the inhibition was -6.54% (inactive).
In the case of COC(=O)c1nc(NC(=O)c2ccc(Cl)cc2)n[nH]1, the inhibition is reported as -14.4% (inactive).
For Cn1nccc1NS(=O)(=O)c1ccc(F)cc1, the inhibition was 8.38% (inactive).
In the case of Cc1cc(=O)oc(C)c1C(=O)N1CCCCC1, the inhibition is reported as -21.2% (inactive).
In the case of CC(=O)c1sc2nc(SCC(=O)N3CCCCC3)[nH]c(=O)c2c1C, the inhibition is reported as -8.76% (inactive).
For O=C(NCc1cccnc1)C(=O)Nc1nc(-c2ccccc2)cs1, the inhibition was -0.27% (inactive).
Cc1ccc(N2C(=O)CC(Nc3cccc4ccccc34)C2=O)cc1 (stereo not drawn) was tested, and the inhibition was 0.34% (inactive).
For COc1ccc(OC)c(NC(=O)N[C@H](Cc2ccccc2)C(=O)NN)c1, the inhibition was -9.7% (inactive).
For Cc1nc(N2CCCC2C(=O)O)c2oc3ccccc3c2n1 (stereo not drawn), the inhibition was -6.49% (inactive).
For CCCNc1c(N)c(=O)c1=O, the inhibition was -0.24% (inactive).
In the case of Cc1cccn2c(CNCC(C)Oc3cccnc3)c(C(=O)N3CCOCC3)nc12 (stereo not drawn), the inhibition is reported as -2.01% (inactive).
In the case of N#C/C(=C/c1ccc(-c2ccccc2[N+](=O)[O-])o1)C(=O)NCCN1CCCCC1, the inhibition is reported as 1.64% (inactive).
For Cc1nc(SCC(=O)N2CCc3ccccc3C2)c2c(C)c(C)sc2n1, the inhibition was 59.1% (active).
In the case of O=S(=O)(c1ccc(NC(=S)NN=C(C2CC2)C2CC2)cc1)N1CCOCC1, the inhibition is reported as -9.15% (inactive).
In the case of O=C(O)CCCCCCCCCC[n+]1ccccc1, the inhibition is reported as -3.11% (inactive).
CSc1nc(-c2ccco2)nn1C(=O)c1ccccc1Cl was tested, and the inhibition was 52.2% (active).
O=C(O)C1CCCCC1C(=O)Nc1ccc(Cl)cc1 (stereo not drawn) was tested, and the inhibition was 2.31% (inactive).
Cc1nc(SCC(=O)N2CC(=O)Nc3ccccc32)c2c(C)c(C)sc2n1 was tested, and the inhibition was -0.11% (inactive).
For C/C(=N\NC(=S)NCc1ccccc1)C1CCCCC1, the inhibition was -4.43% (inactive).
With CCOC(=O)c1ccc(NC(=O)Cn2cnc3cc(C)c(C)cc32)cc1 the inhibition was 3.77% (inactive).
CCc1nc2sc(C(=O)O)c(N)c2c2c1CCCC2 was tested, and the inhibition was -8.59% (inactive).
For O=C(Nc1ccccc1F)c1ccccc1-c1ccccc1, the inhibition was -10.7% (inactive).
In the case of Cc1cccc(NC(=S)Nc2ccc(Cl)c(Cl)c2)c1, the inhibition is reported as -7.18% (inactive).
Cc1cccc(NC(=S)NC23CN4CN(CN(C4)C2)C3)c1 was tested, and the inhibition was 44.6% (active).
For Cc1cc(=O)[nH]c(SCC(=O)Nc2ccc(Br)cc2)n1, the inhibition was 2.46% (inactive).
With COc1cc(C(=O)N2CCN(C/C=C/c3ccccc3)CC2)cc(OC)c1C the inhibition was 46.4% (active).
CC1CC(C)(C)n2c(O)c(N=NC(N)=S)c3cccc1c32 (stereo not drawn) was tested, and the inhibition was 50.7% (active).
In the case of CC(C)CNc1ncnc2c1cnn2Cc1ccc(Cl)cc1, the inhibition is reported as -1.93% (inactive).
Cc1ncn2cc(-c3ccc(Cl)cc3Cl)[nH]c(=O)c12 was tested, and the inhibition was 63% (active).
With COc1ccc(Cl)cc1NC(=O)CCN1CCOCC1 the inhibition was -1.88% (inactive).
CNC(=O)NC(=O)C(C)N1CCN(C/C=C/c2ccccc2)CC1 (stereo not drawn) was tested, and the inhibition was -1.97% (inactive).
Cc1ccc(Nc2nc(N)nc(CN3CCN(Cc4ccccc4)CC3)n2)cc1Cl was tested, and the inhibition was -2.25% (inactive).
With CC(C)CCN1NC2(CCC(C)CC2)NC1=S (stereo not drawn) the inhibition was 0.13% (inactive).
With O=C(O)C#Cc1cccc2ccccc12 the inhibition was 42.9% (active).
COCc1cc(=O)[nH]c(-c2ccc(C(F)(F)F)cc2)n1 was tested, and the inhibition was -1.98% (inactive).
O=C(NNc1cc(Cl)cc(Cl)c1)c1c(F)cccc1Cl was tested, and the inhibition was 1.1% (inactive).
For Cn1c(=O)c2c(-c3cccc(Br)c3)c(C#N)c(N)nc2n(C)c1=O, the inhibition was 2.05% (inactive).
Cc1ccc(S(=O)(=O)N(C)CC(=O)OCC(=O)Nc2ccccc2)cc1 was tested, and the inhibition was 2.05% (inactive).
For CCN1C(=O)/C(=C2/Sc3ccccc3N2CCCS(=O)(=O)O)SC1=S, the inhibition was -2.57% (inactive) and 43.4% (active).
In the case of CNC(=O)C(NC(=O)c1ccccc1)=C(C)C, the inhibition is reported as 0.73% (inactive).
In the case of Cc1cc(C(=O)NCCc2ccc(Cl)cc2)n(-c2ccccc2)n1, the inhibition is reported as 0.87% (inactive).
With C=CCNC(=S)N/N=C/c1ccc(C)s1 the inhibition was -12.8% (inactive).
In the case of COc1ccccc1-n1cnc2cc(NS(=O)(=O)c3ccccc3)ccc21, the inhibition is reported as 53.3% (active).
For COc1cc(OC)cc(/C(N)=N/O)c1, the inhibition was -2.69% (inactive).
For CC1CN(c2nc(Nc3ccccc3)nc(N)c2[N+](=O)[O-])CC(C)O1 (stereo not drawn), the inhibition was 1.28% (inactive).
With Cc1ccc(Oc2cnn(-c3ccccc3)c(=O)c2Br)cc1 the inhibition was -20.9% (inactive).
In the case of O=C(CNc1ccc(F)cc1F)NC(=O)NCc1ccco1, the inhibition is reported as -1.58% (inactive).
Cc1cc(C)n(CC(C)NCc2c(C(=O)N3CCOCC3)nc3c(C)cccn23)n1 (stereo not drawn) was tested, and the inhibition was 1.63% (inactive).
In the case of CS(=O)(=O)N(CC(=O)Nc1ccc(F)cc1F)c1cccc([N+](=O)[O-])c1, the inhibition is reported as 62.8% (active).
CC(=O)c1ccc(S(=O)(=O)N2CCN(C(=O)/C=C/c3ccc4ccccc4n3)CC2)cc1 was tested, and the inhibition was -6.25% (inactive).
For COc1cccc2c1OCC1COc3c(c(=O)n(C)c(=O)n3C)C21 (stereo not drawn), the inhibition was 50.2% (active).
With O=c1c(Cl)c(NC2CC2)cnn1-c1ccccc1 the inhibition was -14.4% (inactive).
